Source: PubChem (National Center for Advancing Translational Sciences (NCATS))
Tb PYK inh – inhibitors of Trypanosoma brucei pyruvate kinase. Q57TT1. TbPYK enzyme, Kinase-Glo Plus ATP luminescence, 45 min. Potency, µM (series often up to 76.8 µM), without a hit: top-dose activity, negative = inhibition, actives largely listed as inhibitors. 0.12% of 410,000 active. AID 624173; further: potency means the concentration at half of the fitted maximal effect; on the % scale 0 is the no-effect control and ±100 the full control effect; nearly all actives have a fitted effect of over 50% in size
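ADP (130 uM final) triggers the TbPYK reaction after compound addition; incubation is 45 min at room temperature. Kinase-Glo Plus is then added and luminescence imaged. Normalized data are fitted to concentration-effect curves.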
LmPK inh – inhibitors of Leishmania mexicana pyruvate kinase. Q27686. purified LmPK, Kinase-Glo ATP luminescence, 1 h. Potency, µM (highest dose often 57.5 µM), without a hit: at the highest dose activity change, negative = inhibition, most hits filed as inhibitors. 0.37% of 290,000 active; further: potency means the concentration at half of the fitted maximal effect; on the % scale 0 is the no-effect control and ±100 the full control effect
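Purified LmPK (0.1 nM) converted ADP (0.1 mM) to ATP with PEP (0.5 mM) in imidazole buffer pH 7.2 with KCl and MgCl2, 1 h at room temperature. ATP was read by Kinase-Glo luminescence; data normalized to uninhibited and no-enzyme controls.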
Shiga toxin inh – inhibitors of Shiga toxin in Vero cells; inhibition, % at 38.7 µM; Vero cells, Shiga toxin protein synthesis inhibition reporter; 9.2% of 290,000 active; AID 2315; in the data active means inhibition mostly above about 28%, no sharp cut-off; inactive means mostly below about 43%; further: 0% is about no effect
Sm TGR inh – blocks Schistosoma mansoni thioredoxin glutathione reductase. 3% of 360,000 active. purified TGR, DTNB reduction, TNB absorbance 405 nm. Q962Y6. Potency, µM (top dose mostly 114 µM), without a hit: at the highest dose activity change, negative = inhibition, usual class: inhibitors; further: potency means the concentration at half of the fitted maximal effect; on the % scale 0 is the no-effect control and ±100 the full control effect; nearly all actives have a fitted effect of over 60% in size
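TGR 20 nM + NADPH 100 uM (dispensed conc.), cpd preinc 15 min RT; start with NADPH (500 uM addition) then DTNB (15 mM addition). Kinetic TNB absorbance, 405 nm filter. Four-parameter Hill fit across titration.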
Cycloheximide cs – counter-screen hit for Shiga toxin inhibitors, cycloheximide; cell reporter, cycloheximide protein synthesis inhibition counterscreen; max response, %; 12% of 300,000 active; in the data active means max response mostly above about 13%, no sharp cut-off; inactive means mostly below about 14%; further: read at 38.3 µM for the half of the compounds with a filed dose; 0% is about no effect
Giardia FBPA inh – blocks Giardia fructose-bisphosphate aldolase activity; A8B2U2; purified Giardia FBPA; Potency, µM (doses to about 59.6 µM), inactives show top-dose activity, negative = inhibition, actives largely listed as inhibitors; 0.71% of 290,000 active; AID 2451; further: potency means the concentration at half of the fitted maximal effect; on the % scale 0 is the no-effect control and ±100 the full control effect; nearly all actives have a fitted effect of over 55% in size
Target sequence (A8B2U2 whole entry, looked up): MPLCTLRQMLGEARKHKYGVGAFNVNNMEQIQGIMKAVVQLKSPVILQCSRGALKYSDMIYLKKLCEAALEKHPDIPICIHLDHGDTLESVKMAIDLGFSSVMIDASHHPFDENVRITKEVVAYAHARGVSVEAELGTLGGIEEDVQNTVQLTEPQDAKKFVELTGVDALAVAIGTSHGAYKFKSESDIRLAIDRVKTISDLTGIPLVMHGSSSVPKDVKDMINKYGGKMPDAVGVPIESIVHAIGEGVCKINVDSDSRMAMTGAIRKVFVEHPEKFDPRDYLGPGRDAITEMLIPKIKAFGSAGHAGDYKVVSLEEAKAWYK
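Giardia FBPA (40 nM reagent) was preincubated 10 min at RT with compound (up to 57.5 uM final), then substrate plus GAPDH/TPI/NAD/arsenate coupling system with diaphorase/resazurin was added; resorufin fluorescence (525/598 nm) was read after 20 min.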
Active calls of the source: *; ? = inconclusive; nt = no result shown; + = active, no number; [ ] = another dose, or the depositor's remark. This excerpt belongs to a sample that is enriched for hits. Unless noted, the call rests on the fitted dose curve; in most records, active means well fitted curve in the direction sought with a large enough effect; inconclusive means small, poorly fitted or top-dose-only effect, or another doubt; inactive means no such curve, though single readings can be large; an effect the other way counts as inactive or inconclusive.

SMILES | Tb PYK inh | LmPK inh | Shiga toxin inh | Sm TGR inh | Cycloheximide cs | Giardia FBPA inh
C/C(=N/NC(=O)Nc1ccccc1)c1ccc(C)cc1 | -5% | 5% | 29* | -8% | -3 | 4%
Cc1[nH]c2ccccc2c1/C=N/NC(=O)CNC(=O)c1ccccc1 | 4% | -1% | -7 | -3% | 4 | -1%
CCCCn1c(N)c(N(CCOC)C(=O)c2cc(-c3ccccc3)nc3ccccc23)c(=O)[nH]c1=O | 3% | nt | nt | 4% | nt | nt
Cc1[nH]c2ccc(C(=O)OC(C)C(=O)NC3(C#N)CCCCC3)cc2c1C (stereo not drawn) | -4% | nt | nt | 1% | nt | nt
CC(=O)c1cccc(NC(=O)c2onc(C)c2Cl)c1 | 0% | 6% | 24 | 13% | 17* | -1%
CN(C(=O)/C=C/c1ccco1)c1ccccc1C(=O)O | -15% | 30% | 8 | 3.5µM* | 1 | -10%
CC(C)N1CCc2c(sc(NC(=O)c3ccc([N+](=O)[O-])o3)c2C(N)=O)C1 | nt | -1% | 14 | -17% | 28* | -21%
CCCNC(=O)c1cc2ccccc2c(=O)o1 | -4% | -9% | 57* | -2% | 21* | -7%
COc1ccc(S(=O)(=O)NCCc2csc(-c3ccc(F)cc3)n2)cc1F | -6% | nt | nt | 5% | nt | nt
COc1ccc(CNC(=O)c2cc3cccc4c3n2CC(C)S4)cc1OC (stereo not drawn) | 5%[15.4 µM] | nt | nt | -1% | nt | nt
NC/C=C/C(=O)O | 0% | nt | nt | nt | nt | -2%
O=C(NCCCN1CCOCC1)c1sc2ccccc2c1Cl | 4% | 4% | 47* | 2% | 39* | 5%
O=C(Cn1nnc(-c2ccc(N3CCOCC3)cc2)n1)N1CCOCC1 | -3% | -5% | 34* | 4% | 34* | 2%
CCOC(=O)N1CCN(C(=O)CSc2nc3nc(C)cc(C)n3n2)CC1 | -6% | nt | nt | nt | nt | nt
CCOC(=O)N1CCC(NC(=O)CS(=O)Cc2nc(-c3ccccc3C)oc2C)CC1 (stereo not drawn) | -5% | 0% | 9 | 13µM* | -2 | nt
C=CCc1cc(OC)c(O)c(C(=O)NCCO)c1 | -10% | nt | nt | nt | nt | nt
CCN1C[C@@H]2[C@@H]3C(=O)N(C)C(=O)[C@@H]3[C@](Cc3ccccc3)(C(=O)OC)N2C1=NCc1ccccc1 | 3% | nt | nt | nt | nt | nt
CCOC(=O)CNC(=O)N1CCCC(CNS(=O)(=O)Cc2ccccc2)C1 (stereo not drawn) | -9% | 3% | -5 | 11% | -1 | -2%
Cc1ccc(-c2noc(COc3ccccc3C)n2)cc1 | 4% | -6% | 55 | 8% | 29* | 0%
N/C(=N\OC(=O)c1ccc(Cl)c(Cl)c1)c1cccc(CSc2ccccn2)c1 | 4% | 4% | 62* | -9% | 29* | 0%
Cc1ccc(OCC(=O)N/N=C/c2ccc([N+](=O)[O-])o2)cc1 | 3% | -3% | -5 | ? | 12 | -3%
CCC(C)N(C(=O)CSc1nnc(COc2ccccc2F)n1N)C1CCS(=O)(=O)C1 (stereo not drawn) | -14% | nt | nt | -14% | nt | nt
CC(c1ccco1)N(C(=O)c1ccccc1F)c1ccccn1 (stereo not drawn) | 1% | -4% | 21 | -16% | 9 | 3%
Clc1ccc(C2=NNC(=NCc3ccccc3)SC2)cc1 | -13% | 0% | 74* | -1% | 20 | -1%
Cc1cc(C(=O)O)ccc1N=Cc1c(O)ccc2ccccc12 | -4% | 0% | 25 | 50µM* | 10* | -19%
SMILES | Tb PYK inh | LmPK inh | Shiga toxin inh | Sm TGR inh | Cycloheximide cs | Giardia FBPA inh
Cc1cccc(S(=O)(=O)c2c(C)cc(C)[nH]c2=O)c1 | -5% | -3% | 28 | 83% | 30* | 8%
CC1(C)Cc2c(ccc3ccccc23)C(=O)N1 | 5% | 5% | 16 | 13% | 11* | -2%
O=C(Nc1ccc(SC(F)(F)F)cc1)c1ccccn1 | -5% | -16% | 113* | 2% | 30* | -7%
O=C(c1cccc(F)c1)N1CCC[C@@]2(CCN(c3ccccn3)C2)C1 | 0% | nt | nt | nt | nt | 0%
S=C(NCCc1ccc(Cl)cc1)Nc1ccc(Cl)cc1Cl | 10% | 1% | 15 | -4% | 13* | 0%
CCc1ccc(C2NC(=O)c3[nH]nc(-c4cccc(OC)c4)c32)cc1 (stereo not drawn) | -2% | nt | nt | -3% | nt | nt
CCC1CCc2c(sc(NC(=O)c3ccco3)c2C(N)=O)C1 (stereo not drawn) | -7% | 2% | 96* | -24% | 30* | -4%
COc1ccccc1CN(C)C(=O)c1ccccc1Sc1ccccc1C#N | 0% | -4% | -12 | 0% | -2 | nt
CC1C(=O)N(Cc2cn(CCC3OCCCO3)nn2)CCS(=O)(=O)N1Cc1ccc(-c2ccncc2)cc1 (stereo not drawn) | 2% | nt | nt | nt | nt | nt
CN1CCN(c2ccc(NC(=O)COc3ccc4ccccc4c3)cc2)CC1 | 14% | 0% | 4 | -1% | 9 | 11%
COc1ccc(NC(=O)Nc2ccon2)cc1OC | 3% | -1% | -8 | -8% | -3 | -4%
Cc1ccccc1C(=O)c1cccn1CC(=O)NCCC1=CCCCC1 | 6% | 9%[11.5 µM] | 40 | 9% | 25* | 2%
COc1ccc(NC(=O)C2(C)CCN2C(=O)Cc2ccc(Cl)cc2Cl)cc1OC (stereo not drawn) | 5% | nt | nt | nt | nt | nt
CCOc1ccccc1/C=N/NC(=O)c1cccc(S(=O)(=O)N(CC)CC)c1 | 2% | -2% | -3 | -1% | -2 | ?
COc1ccc2c(c1)N(C[C@@H](C)CN(C)C)c1ccccc1S2 | -5%[33.2 µM] | nt | nt | nt | nt | 0%[21.7 µM]
O=C(Nc1cnc2ccccn2c1=O)c1ccc(Cl)cc1Cl | -1% | ? | 96* | 15% | 44* | 4%
COc1ccc(Nc2nc(N)nc(CSc3nnc(C)s3)n2)cc1 | -6% | -3% | 56* | -2% | 29* | 3%
O=C(NN=Cc1ccccc1Cl)c1ccccc1 | 1% | nt | nt | nt | nt | nt
Cc1ccc(C(=O)Nc2ccc(Br)c(C(F)(F)F)c2)cc1 | -3% | -5% | 108* | 7% | 82* | nt
CCCCn1nnnc1SCC(=O)NCc1ccco1 | 2% | 1% | -11 | 40µM* | -2 | -9%
Cc1cccc(NC(c2ccc(O)cc2)c2ccc3ccc(C)nc3c2O)n1 (stereo not drawn) | 10% | 7% | -10 | 0.35µM* | 3 | -15%
Cc1ccc(-c2ccc(C(=O)NCc3ccccc3)o2)c2ccccc12 | -2% | 0% | -11 | 40µM* | -2 | -14%
Cc1ccc(CSc2nnc(C(F)(F)F)n2Cc2ccc(F)cc2)cc1 | -10% | 0% | 21 | 18% | 16* | 2%
